The results in this text go back to PubChem BioAssay (NCI).

Some test systems named below: NCI-H23 lung; NCI-H226 lung; NCI-H322M lung; HOP-62 NSCLC; NCI-H460 lung; HOP-92 NSCLC; NCI-H522 lung; A549/ATCC NSCLC; 786-0 renal; COLO 205 colon; DU-145 prostate; K-562 leukemia; MALME-3M melanoma; MDA-MB-231 breast; RXF 393 renal; SF-268 CNS; SF-295 CNS; SF-539 CNS; UACC-257 melanoma; M14 melanoma.
Assay in all cases: NCI-60 one-dose screen, 48 h (100 = growth as untreated, 0 = no growth, -100 = all killed)
Common to all, as to conditions: 10 µM unless noted

About 83,000 compounds went through this panel and 20% of them were active in at least one assay; those are over-represented in the sample as a whole.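 Single-concentration screen, 48 h exposure, 96-well plates. Endpoint: percent growth. Below 10 = active.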 Unmarked numbers belong to inactive results. Activity calls are given as the source filed them.

Take `O=C(O)c1cc([N+](=O)[O-])ccc1Br`: the growth in the test on NCI-H23 lung is 105%; in the test with NCI-H226 lung it was 97.8%; in the test with NCI-H322M lung, 94.1%; in the test on HOP-62 NSCLC it was 109%; with NCI-H460 lung, 105%; in the test on HOP-92 NSCLC, 91.4%. In addition, the growth was 97.3% in the test with NCI-H522 lung; 101% in the test with A549/ATCC NSCLC; 102% in the test on 786-0 renal; 115% in the test on COLO 205 colon; 106% with DU-145 prostate; 100% with K-562 leukemia. Besides, the growth in the test on MALME-3M melanoma is 102%; in the test on MDA-MB-231 breast, 101%; with RXF 393 renal, 110%; with SF-268 CNS, 102%; in the test with SF-295 CNS it was 97.2%; in the test with SF-539 CNS, 94.8%. Further, the growth was 102% with UACC-257 melanoma and 98.3% with M14 melanoma.

In the case of `COc1ccc2nc3c(cc2c1)C(=O)CC(c1ccccc1)C3` (stereo not given), the growth in the test with NCI-H23 lung is 47.5%; with NCI-H226 lung, 26.5%; in the test with NCI-H322M lung, 37.8%; in the test with HOP-62 NSCLC, 39.2%; in the test with NCI-H460 lung, 8.79% (active); in the test on HOP-92 NSCLC, 61.6%. In addition, the growth with NCI-H522 lung is 15.4%; with A549/ATCC NSCLC, 34.8%; with 786-0 renal, 52.8%; in the test with COLO 205 colon it was 1.93% (active); with DU-145 prostate, 1.12% (active); in the test with K-562 leukemia, 13.2%. Moreover, the growth with MALME-3M melanoma is 47.7%; with MDA-MB-231 breast, 54.6%; in the test with RXF 393 renal, -2.76% (active); in the test with SF-268 CNS it was 53.9%; with SF-295 CNS it was 31%; in the test on SF-539 CNS it was 7.92% (active). The growth in the test with UACC-257 melanoma was 82.9%; in the test with M14 melanoma it was 9.28% (active).

Regarding `CCN(CCO)CCC(=O)c1ccc([N+](=O)[O-])cc1`, the growth with NCI-H23 lung was 102%; in the test with NCI-H226 lung, 99.5%; in the test with NCI-H322M lung, 101%; with HOP-62 NSCLC, 109%; in the test with NCI-H460 lung it was 111%; in the test on HOP-92 NSCLC, 92.9%. Also, the growth with NCI-H522 lung was 100%; with A549/ATCC NSCLC it was 103%; with 786-0 renal, 103%; in the test with COLO 205 colon, 116%; with DU-145 prostate, 103%; in the test with K-562 leukemia, 101%. For the same compound, the growth with MALME-3M melanoma was 102%; with MDA-MB-231 breast, 115%; in the test with RXF 393 renal, 106%; in the test with SF-268 CNS it was 97%; with SF-295 CNS, 103%; in the test with SF-539 CNS it was 105%. In addition, the figures for the growth in the test with UACC-257 melanoma and in the test with M14 melanoma were 105% and 106%, respectively.

`N/C(=N\c1nc2ccccc2[nH]1)NC(=O)Cc1cccc2ccccc12`: the growth was 76.5% in the test on NCI-H23 lung; 88.7% with NCI-H226 lung; 85.3% in the test on NCI-H322M lung; 108% with HOP-62 NSCLC; 84.4% in the test with NCI-H460 lung; 64.6% in the test with HOP-92 NSCLC. Besides, the growth was 63.7% in the test with NCI-H522 lung; 69.7% in the test with A549/ATCC NSCLC; 70.4% in the test with 786-0 renal; 90.6% with COLO 205 colon; 92.8% with DU-145 prostate; 107% in the test on K-562 leukemia. Besides, the growth in the test with MALME-3M melanoma was 68.3%; in the test with MDA-MB-231 breast it was 84.6%; in the test on RXF 393 renal, 92%; in the test with SF-268 CNS it was 86.5%; in the test with SF-295 CNS, 98.7%; in the test on SF-539 CNS it was 91.3%. Moreover, the growth with UACC-257 melanoma is 6.29% (active); in the test with M14 melanoma, 107%.

For the compound `O=C(CCCCCCSc1nc(-c2ccc(Cl)cc2)cc(-c2ccc(Cl)cc2)n1)NO`, the growth in the test with NCI-H23 lung is 24.2%; in the test with NCI-H226 lung, 26.7%; with NCI-H322M lung, 38.4%; with HOP-62 NSCLC it was 15.9%; with NCI-H460 lung, 14.9%; in the test with HOP-92 NSCLC, 44.8%. Besides, the growth in the test on NCI-H522 lung was 17.1%; in the test on A549/ATCC NSCLC it was 7.16% (active); in the test with 786-0 renal, 30.8%; in the test with COLO 205 colon, 48.4%; with DU-145 prostate, 22.4%; with K-562 leukemia it was 24.4%. For the same compound, the growth in the test with MALME-3M melanoma is 15%; with MDA-MB-231 breast, 61.1%; in the test with RXF 393 renal, 2.65% (active); in the test with SF-268 CNS, 30.4%; in the test with SF-295 CNS, 52.6%; with SF-539 CNS, 28.4%. Further, the results for the growth with UACC-257 melanoma and with M14 melanoma were 31.5% and 31.7%, respectively.

With `Cc1ccc(NC(=O)N[C@@H](Cc2cc(F)cc(F)c2)C(=O)N[C@@H]2C(=O)N3CCC[C@H]3C(=O)N3CCCC[C@H]3C(=O)N[C@@H](C)C(=O)N3C[C@H](C)C[C@H]3C(=O)O[C@H]2C)cc1`, the growth was 33.5% with NCI-H23 lung; 28.5% in the test on NCI-H226 lung; 62.8% in the test with NCI-H322M lung; 30.1% with HOP-62 NSCLC; 25.6% with NCI-H460 lung; 29.8% in the test on HOP-92 NSCLC. Moreover, the growth with NCI-H522 lung was 31.8%; with A549/ATCC NSCLC, 23.1%; in the test on 786-0 renal it was 28.2%; with COLO 205 colon it was 7.51% (active); in the test on DU-145 prostate, 28.8%; in the test on K-562 leukemia it was 14.3%. Moreover, the growth in the test with MALME-3M melanoma is 35%; with MDA-MB-231 breast, 4.01% (active); in the test on RXF 393 renal, 28.8%; in the test on SF-268 CNS, 28.8%; with SF-295 CNS, 18.5%; with SF-539 CNS, 48.6%. Moreover, the growth with UACC-257 melanoma is 18%; in the test with M14 melanoma it was 34%.

As to `CC(C)C1=NOC(=O)C1=Cc1cn(-c2cccnc2)nc1-c1ccccc1`, the growth was 107% with NCI-H23 lung; 106% in the test on NCI-H226 lung; 100% with NCI-H322M lung; 100% in the test with HOP-62 NSCLC; 103% in the test on NCI-H460 lung; 92.6% in the test on HOP-92 NSCLC. For the same compound, the growth is 82.7% with NCI-H522 lung; 94.8% in the test with A549/ATCC NSCLC; 82.2% with 786-0 renal; 107% with COLO 205 colon; 104% with DU-145 prostate; 72.7% in the test on K-562 leukemia. Besides, the growth was 111% with MALME-3M melanoma; 96% with MDA-MB-231 breast; 64.8% in the test on RXF 393 renal; 102% in the test on SF-268 CNS; 98.1% with SF-295 CNS; 104% in the test on SF-539 CNS. The growth in the test on UACC-257 melanoma is 111%; with M14 melanoma it was 103%.
